# Screens deposited in PubChem BioAssay by National Center for Advancing Translational Sciences (NCATS).
# An excerpt weighted towards active compounds, which were near 5% of everything screened.
# HCMV antiviral: inhibitors of human cytomegalovirus; HFF cells, HCMV-luciferase reporter, 72 h; hits give low values; activity change, negative = inhibition, % at 57.5 µM; 4.5% of 410,000 active; in the data active means activity change below about -60%; inconclusive means no clear call, values can overlap the other calls; inactive means above about -39%
#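 Compounds were evaluated in HFFs infected with an HCMV luciferase reporter virus (MOI 1 PFU/cell). Luciferase in lysates collected 72 h post infection served as the replication measure.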
# VACV Venus inh: inhibitors of vaccinia virus (Venus reporter) | Vaccinia virus Venus reporter expression, fluorescence | Potency, µM (highest dose often 36.5 µM), for inactives: top-dose activity change, negative = inhibition, hits mostly inhibitors | 0.46% of 330,000 active | AID 720580; calls by dose curve; tested in A549 cells; further: potency means the concentration at half of the fitted maximal effect; nearly all actives have a fitted effect of over 30% in size
# LmPK inhibitor: LmPK (Leishmania mexicana) enzyme inhibition. Q27686. purified LmPK, Kinase-Glo ATP luminescence, 1 h. 0.37% of 290,000 active. AID 1721. Potency, µM (top dose mostly 57.5 µM), for inactives: at the highest dose activity change, negative = inhibition, most hits filed as inhibitors; further: potency means the concentration at half of the fitted maximal effect
# Target sequence (Q27686 whole entry, looked up): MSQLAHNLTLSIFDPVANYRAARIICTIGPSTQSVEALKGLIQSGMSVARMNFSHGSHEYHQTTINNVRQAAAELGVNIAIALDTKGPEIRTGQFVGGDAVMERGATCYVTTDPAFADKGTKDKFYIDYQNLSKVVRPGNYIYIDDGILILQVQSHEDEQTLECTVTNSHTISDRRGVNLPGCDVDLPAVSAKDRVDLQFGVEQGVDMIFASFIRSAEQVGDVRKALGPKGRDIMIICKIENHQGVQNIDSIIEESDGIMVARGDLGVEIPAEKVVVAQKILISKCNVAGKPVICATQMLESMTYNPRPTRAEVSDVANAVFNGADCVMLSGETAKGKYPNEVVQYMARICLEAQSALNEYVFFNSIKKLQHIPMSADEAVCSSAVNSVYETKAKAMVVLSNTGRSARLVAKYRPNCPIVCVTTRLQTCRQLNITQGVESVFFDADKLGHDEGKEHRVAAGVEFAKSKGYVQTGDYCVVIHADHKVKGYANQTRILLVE
#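 In 50 mM imidazole pH 7.2 with 7 mM MgCl2, LmPK (0.1 nM) turned over PEP (0.5 mM) and ADP (0.1 mM) for 1 h at room temperature. Luciferase read-out of ATP.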
# Tb PYK inh: blocks Trypanosoma brucei pyruvate kinase; Q57TT1; TbPYK enzyme, Kinase-Glo Plus ATP luminescence, 45 min; Potency, µM (series often up to 76.8 µM), inactives show top-dose activity, negative = inhibition, actives largely listed as inhibitors; 0.12% of 410,000 active; AID 624173; further: potency means the concentration at half of the fitted maximal effect; nearly all actives have a fitted effect of over 50% in size
#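 T. brucei PYK with substrate was exposed to pin-transferred compounds across a concentration series, then started with 130 uM ADP (final). After 45 min at room temperature, Kinase-Glo Plus luminescence was read, normalized and curve-fitted.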
# Vaccinia mCherry: vaccinia inhibition (mCherry reporter). Potency, µM (highest dose often 36.5 µM), for inactives: at the top dose activity change, negative = inhibition, usual class: inhibitors. AID 720579. 0.63% of 310,000 active. Vaccinia virus mCherry reporter infection, fluorescence; calls by dose curve; tested in A549 cells; further: potency means the concentration at half of the fitted maximal effect; nearly all actives have a fitted effect of over 35% in size
# * hit, by the source's call; i = inactive; ? = inconclusive; . = not tested or not shown; ! = not active in a repeat; [ ] = remark or other dose. Unless noted, the call rests on the fitted dose curve; in most records, active means well fitted curve in the direction sought with a large enough effect; inconclusive means small, poorly fitted or top-dose-only effect, or another doubt; inactive means no such curve, though single readings can be large; an effect the other way counts as inactive or inconclusive. On the % scale 0 is the no-effect control and ±100 the full control effect.
SMILES,HCMV antiviral,VACV Venus inh,LmPK inhibitor,Tb PYK inh,Vaccinia mCherry
C=CCn1c(O)c(N=NC(=O)c2ccccc2NS(=O)(=O)c2cccs2)c2ccccc21,-95*,-13%,5%,-3%,-9%
CCc1nc2ccc(C(=O)N3CCN(S(=O)(=O)CC)CC3)cn2c1N(CCC(C)C)CCN(C)C,17,-11%,.,4%,23%
Cc1nc(Sc2nnnn2C)c2c3c(sc2n1)CCC3,-103*,?,4%,-2%,.
O=[N+]([O-])c1ccccc1-c1cc(-c2ccccc2)cc(-c2ccccc2)[n+]1Cc1ccccc1Cl,-97*,?,.,-6%,-11%
Cc1ccc(-c2nnc(-c3ccc(NC(=O)Cc4cccs4)cc3)o2)cc1,-85*,-13%,0%,5%,-9%
CCCCN1C(=O)C(CC(=O)NCC2CCCCC2)CC(C(=O)N2CCCCCC2)=C1C (stereo unspecified),-9,.,.,.,.
CCOc1ccc(OCC)c(NC(=O)CSc2nc3cccnc3n2C)c1,-63*,-25%,4%,-6%,i
C/C(CC(C)(C)C1CCCCC1)=N\NC(N)=S,-88*,18µM*,1%,3%,11µM*
CSc1ccc(NC(=O)CSc2nc3[nH]c(=O)cc(O)c3s2)cc1,-15,.,.,-2%,.
Cc1nn(S(=O)(=O)c2ccc(Cl)cc2)c(C)c1Sc1ccc([N+](=O)[O-])cc1,-78*,-7%,0%,-1%,-10%
O=C(/C(=C/O)N=Nc1ccccc1)c1ccc(Cl)cc1,-38,-10%,1%,3%,-18%
NS(=O)(=O)c1ccc(N/N=C2/CCCCC2C2CCCCC2)c([N+](=O)[O-])c1 (stereo unspecified),-33,16µM*,-1%,-15%,20µM*
Cc1ccc(S(=O)(=O)Cc2ccc(C(=O)N3CCN(c4ccccn4)CC3)o2)cc1,-4,-12%,1%,1%,0%
Cc1ccc(NC(=O)Cn2cnc3sc(C(=O)NCCN(C)C)c(C)c3c2=O)cc1Cl,.,.,3%,.,.
CN(CC(=O)Nc1cccc(S(=O)(=O)N2CCCC2)c1)CC(=O)Nc1ccc(Cl)c(C(F)(F)F)c1,-64*,?,.,0%,?
CN1CCN(c2ccc(Cl)cc2NC(=O)CC2OC(=O)c3ccccc32)CC1 (stereo unspecified),-15,-17%,.,-6%,i
O=C(CSc1nnc(NC2CCCCC2)s1)NN1C(=O)NC2(CCCCC2)C1=O,-18,-10%,-2%,-19%,i
Cc1cccc(NC(=O)NC(C)C(c2cccs2)N2CCOCC2)c1 (stereo unspecified),-67*,1%,2%,-2%,-15%
CCC(C)NC(=O)c1c(F)c(F)c(F)c(F)c1F (stereo unspecified),-68*,?,2%,-7%,.
O=C(O)CCC(=O)NNC(=O)CCCOc1ccc(Cl)cc1Cl,?,-9%,3%,-11%,i
CCOC(=O)c1[nH]c2c(c1C)C(=O)CC(c1ccco1)C2 (stereo unspecified),-81*,?,0%,-4%,?
CCCCC1(CCCC)NC(=S)N(Nc2ccc(C)cc2)C1=O,-6,-2%,6%,-13%,i
CCN(CC)c1ncnc2c1ncn2[C@H]1CN(Cc2ccc(F)cc2)C[C@@H](CO)O1,8,7%,.,-6%,-16%
CCCN(C(=O)c1c(-c2ccccc2)noc1C)c1c(N)n(Cc2ccccc2)c(=O)[nH]c1=O,-13,.,.,0%,.
C1CCN(c2c3c(nc4nnnn24)CCCC3)CC1,-64*,-4%,2%,-12%,.
SMILES,HCMV antiviral,VACV Venus inh,LmPK inhibitor,Tb PYK inh,Vaccinia mCherry
CCc1nnc(NC(=O)c2ccc(S(=O)(=O)N3CCCc4ccccc43)cc2)o1,-64*,-27%,7%,-6%,-29%
COc1cc2c3nnc(-c4ccc(F)cc4)c-3cn(Cc3ccccc3F)c2cc1OC,-89*,?,0%[11.5 µM],-1%,-23%
CC(OC(=O)CCN=C1NS(=O)(=O)c2ccccc21)C(=O)Nc1ccc(N(C)C)cc1 (stereo unspecified),-22,.,.,-11%,.
CCOC(=O)c1sc2nc(CSc3ccccc3)nc(N3CCC(C(N)=O)CC3)c2c1C,?,10µM*,-7%,1%,11µM*
c1ccc(CSC2=NNC(c3ccccn3)S2)cc1 (stereo unspecified),83,?,4%,-18%,?
COc1ccc(N=C2C(=O)N3c4c(cccc42)C(C)=CC3(C)C)cc1,-63*,-4%,-2%,-8%,i
